Compound activity from PubChem BioAssay.
KKLEB cytotox: CF airway cell cytotoxicity counter-screen. KKLEB CF airway cells viability, ATPlite luminescence, overnight; active compounds read low; cells stimulated with P. aeruginosa culture filtrate. activity change (cytotoxicity), % at 5 µM. 0.36% of 360,000 active;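 active = corrected activity change at or below -50% at 5 µM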
HIF-2a inh: HIF-2a inhibition | 786-0 RCC cells HIF-2a reporter, luciferase luminescence, overnight | inhibition, % at 18.8 µM | 0.72% of 360,000 active;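 active = inhibition of the luminescence signal of 40% or more relative to plate controls, in a single-dose primary screen at 18.75 µM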
MITF TRPM1 inh: inhibitors of MITF-driven TRPM1 promoter in melanoma cells | SK-MEL-5 TRPM1 promoter luciferase, 24 h | inhibition, % at 12.5 µM | 0.83% of 330,000 active | AID 488899;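 active = mean inhibition across replicates of 60% or more, whatever share of single replicates reaches that level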
CF NFkB inh: blocks PAF-induced NF-kB reporter in cystic fibrosis cells | KKLEB NF-kB-GFP reporter, GFP fluorescence overnight | AID 588850 | 0.86% of 360,000 active | inhibition, % at 5 µM;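 active = at least 50% inhibition at 5 µM, scaled per plate between neutral and stimulator controls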;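 note: PAF is a Pseudomonas aeruginosa culture filtrate used as stimulus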
ABHD5 PLIN5 PPI: ABHD5-PLIN5 protein interaction inhibition. Q00G26+Q8WTS1. Split G. princeps luciferase complementation, luminescence, 4 h. inhibition, % at 4 µM. AID 602281. 0.78% of 360,000 active;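 active = inhibition above the mean inhibition across every tested compound plus 3 SD, cut at about 22% in these data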
Target sequence (Q00G26 whole entry, looked up): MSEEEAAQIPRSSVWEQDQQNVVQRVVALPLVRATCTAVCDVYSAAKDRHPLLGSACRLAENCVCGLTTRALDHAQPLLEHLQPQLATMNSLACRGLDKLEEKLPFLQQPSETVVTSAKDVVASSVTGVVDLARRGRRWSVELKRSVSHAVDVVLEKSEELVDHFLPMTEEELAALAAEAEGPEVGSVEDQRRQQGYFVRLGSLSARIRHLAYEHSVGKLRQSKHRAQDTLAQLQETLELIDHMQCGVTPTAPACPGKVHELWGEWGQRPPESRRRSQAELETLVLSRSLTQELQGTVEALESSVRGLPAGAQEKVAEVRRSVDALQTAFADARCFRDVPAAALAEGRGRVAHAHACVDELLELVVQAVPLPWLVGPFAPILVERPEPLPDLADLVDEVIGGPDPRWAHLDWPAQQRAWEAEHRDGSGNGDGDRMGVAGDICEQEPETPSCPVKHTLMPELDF
Target sequence (Q8WTS1 whole entry, looked up): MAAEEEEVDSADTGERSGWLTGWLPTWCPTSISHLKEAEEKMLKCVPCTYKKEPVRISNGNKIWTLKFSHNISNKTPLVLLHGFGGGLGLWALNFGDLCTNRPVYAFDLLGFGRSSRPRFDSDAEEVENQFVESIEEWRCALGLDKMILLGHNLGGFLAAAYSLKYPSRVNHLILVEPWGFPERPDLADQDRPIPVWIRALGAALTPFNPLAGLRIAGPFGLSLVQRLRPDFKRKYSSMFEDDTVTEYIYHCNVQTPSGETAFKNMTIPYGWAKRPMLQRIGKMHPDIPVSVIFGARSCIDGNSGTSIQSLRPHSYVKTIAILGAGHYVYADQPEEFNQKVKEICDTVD
Peg3 prom inh: Peg3 promoter activity inhibition; HeLa PEG-Prom luciferase reporter, luminescence, overnight; inhibition, % at 20 µM; 1.7% of 360,000 active; AID 588405;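 active = inhibition of at least 50% at 20 µM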
ABHD5-PLIN5 conf: ABHD5-PLIN5 interaction inhibition, confirmed; shares compounds with ABHD5 PLIN5 PPI; biochemical ABHD5-PLIN5 interaction, luminescence; inhibition, % at 4 µM; 67% of 2,200 active; in the data active = inhibition above about 23%
HNF4 counter: active in HNF4 split-luciferase counter-screen for ABHD5-PLIN5 inhibitors; shares compounds with ABHD5 PLIN5 PPI; HNF4 dimerization, luminescence, biochemical; inhibition, % at 4 µM; 77% of 2,200 active; AID 651674;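 active = mean inhibition across replicate wells exceeding the computed hit threshold, cut at about 13% in these data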;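 note: light from luciferase halves that rejoin when HNF4 fusion proteins dimerize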
Numbers stand for hits; 0 = inactive; - = not tested or not shown. This is a sample that favours compounds with a hit; in the whole collection about 3% have one here.

SMILES	KKLEB cytotox	HIF-2a inh	MITF TRPM1 inh	CF NFkB inh	ABHD5 PLIN5 PPI	Peg3 prom inh	ABHD5-PLIN5 conf	HNF4 counter
COc1cccc2sc(N(CCCN(C)C)C(=O)COc3ccc(Cl)cc3)nc12	0	0	0	0	28.7	0	23.1	0
COc1ccc(N(CC(=O)NCCSCc2ccccc2C)S(=O)(=O)c2ccccc2)cc1	0	0	0	0	0	0	-	-
CC(=O)C1=C(O)C(=O)N(c2ccccn2)C1c1ccccc1[N+](=O)[O-] (stereo not given)	0	0	0	0	0	0	-	-
Cc1ccc(S(=O)(=O)C2CS(=O)(=O)CC2O)cc1 (stereo not given)	0	0	0	0	0	0	-	-
Cc1c(Cl)cccc1N/C(=N/S(=O)(=O)c1cccs1)c1ccccc1	0	0	0	0	0	0	-	-
COc1ccc([C@H]2CC(=O)C=C(/C=C/c3ccc(C(F)(F)F)cc3)C2)cc1	0	0	0	0	0	0	-	-
CC(=O)c1ccc(N2CCN(S(=O)(=O)c3ccc4c(c3)C(Cl)(Cl)C(=O)N4)CC2)cc1	0	0	-	0	31	0	56	51
O=C(CN1CCN(c2ccc(O)cc2)CC1)Nc1ccc(S(=O)(=O)N2CCCC2)cc1	0	0	0	0	0	0	-	-
COc1cc2sc(-c3ccc(S(C)(=O)=O)cc3)c(C(=O)NCc3ccc(C)o3)c2cc1OC	0	0	0	0	33	0	0	20
COc1ccc(-n2ncc3c(N4CCN(c5cc(C)ccc5C)CC4)ncnc32)cc1	0	0	0	0	0	0	-	-
Cc1nn(-c2ccccn2)c2nc(-c3cccs3)cc(C(=O)NCc3ccco3)c12	0	0	0	0	35	0	0	15
COc1cc(CNCc2ccccn2)ccc1OCc1ccc(Cl)cc1Cl	0	0	0	0	25.2	0	0	0
CCOc1ccc(NCc2nc3ccccc3n2CCOc2ccccc2)cc1	0	0	0	0	25.3	0	0	0
Cc1ccc(-c2cc(C(=O)Nc3ccccc3C(N)=O)c3ccccc3n2)o1	0	0	-	0	43.3	52.2	27.9	27.8
CCOC(=O)Nc1ccc2c(c1)C(=NO)c1ccccc1-2	0	0	0	0	0	0	-	-
C#CCOCCOCCOCCNc1nc(N2CCN(C(=O)CCCCCCCCCCNC(=O)[C@@H](CCC(=O)O)n3cc(CCCCCN)nn3)CC2)nc(N2CCN(C(=O)CCCCCCCCCCNC(=O)[C@H](CO)n3cc(CCCCCN)nn3)CC2)n1	0	0	0	0	35.9	0	0	0
O=C1/C(=C\c2ccncc2)CCc2ccccc21	0	0	0	0	32	0	63	60
O=C(CN1CCN(C(c2ccccc2)c2ccccc2)CC1)N1CCOCC1	0	0	0	0	0	0	-	-
CC1=NN(c2nc(-c3ccc(C)cc3)cs2)C(=O)C1N=Nc1ccc2ccccc2c1 (stereo not given)	0	0	0	0	0	0	-	-
O=[N+]([O-])c1ccc(S(=O)(=O)c2cccc(C(F)(F)F)c2)nc1	0	52	83	89	52	100	88	113
CN(C(=O)c1cccc(NC(=O)Cc2ccc(NC(=O)C3CCCN(C(=O)c4ccccc4)C3)cc2)c1)C1CCCC1 (stereo not given)	0	0	0	0	0	0	-	-
Cc1cc(C(=O)Nc2cnc3ccccc3c2)ccc1[N+](=O)[O-]	0	0	0	0	0	0	-	-
CCN(CC)CCC(=O)N1C/C(=C/c2ccccc2)C(=O)/C(=C\c2ccccc2)C1	0	83	-	86	97	94	102	103
CCOC(=O)/C=C1\CN(C(C)c2ccccc2)S(=O)(=O)c2ccccc21 (stereo not given)	0	0	0	0	59	0	0	0
Cc1cccc(C)c1OCc1cc(C(=O)NCc2cn(C)nc2C)no1	0	0	0	0	0	0	-	-
SMILES	KKLEB cytotox	HIF-2a inh	MITF TRPM1 inh	CF NFkB inh	ABHD5 PLIN5 PPI	Peg3 prom inh	ABHD5-PLIN5 conf	HNF4 counter
O=C(/C=C/c1cccc([N+](=O)[O-])c1)c1cccs1	0	0	79.9	0	74.2	98.7	97.3	102.2
COc1ccc(S(=O)(=O)N2CCOC2CNC(=O)C(=O)NCCCN2CCCC2=O)cc1OC (stereo not given)	0	0	-	0	0	0	-	-
O=[N+]([O-])c1ccc(/C=N/Nc2ccc3ccccc3c2)o1	0	0	0	0	28.1	0	31.3	17.1
N#Cc1c(NCCCO)nc(-c2ccco2)c2c1CCCC2	0	0	0	0	35	0	0	21
Cc1cccc(-c2nc(=S)c3c(n2Cc2ccco2)CCCC3)c1	0	0	0	0	28	0	0	0
O=C(NC1CC1)c1ccc2sc([C@H]3C[C@H](O)[C@@H](CO)O3)nc2c1	0	0	-	0	0	0	-	-
COC(=O)c1ccc2nc(-c3ccco3)c(Cc3cccc(F)c3)n2c1	0	0	-	0	56.8	0	48.2	83.0
CCOc1cc(/C=C/C(=O)c2ccc(OC)c(CN3CCOCC3)c2)cc(Br)c1O	0	0	0	0	23	0	30	24
O=C(N/N=C/C(Br)=C/c1ccccc1)C(O)c1ccccc1 (stereo not given)	0	0	0	0	25.5	0	0	33.6
O=C(O)CCC(=O)Nc1sc2c(c1C(=O)Nc1cccc3ccccc13)CCCCC2	0	0	0	0	0	0	-	-
Cc1cc(Br)cn2c(Cc3cccc(Cl)c3)c(-c3ccco3)nc12	-	0	-	-	28.0	-	28.5	40.0
CCOC(=O)[C@@H]1[C@H]2COc3ccccc3[C@H]2N2C(=O)N(c3cccc(Cl)c3)C(=O)[C@]12C	0	0	0	0	0	0	-	-
CC(/C=C\c1ccccc1)=C/C(=O)O	0	0	0	0	0	0	-	-
CCOC(=O)c1ccc(Oc2nc(N(C)C)nc(N(C)C)n2)cc1	0	0	0	0	0	0	-	-
O=C(CC(Sc1ccc(Br)cc1)C(=O)O)c1ccc(F)cc1 (stereo not given)	0	0	0	0	66	0	42	80
O=C(COC(=O)c1ccc(S(=O)(=O)N2CCCCC2)cc1)NCc1ccccc1	0	0	0	0	0	0	-	-
COc1ccccc1CNc1nc(NCc2ccc3occc3c2)c2sccc2n1	0	0	-	0	24	90	0	16
Cn1c(=O)c2ncn(CC(=O)NCCOc3ccccc3)c2n(C)c1=O	0	0	0	0	0	0	-	-
Cc1ccc(-c2csc3ncnc(OCC(=O)NC(=O)NCc4ccco4)c23)cc1	0	0	0	0	30.7	0	0	12.9
CN(C)c1ccc(/C=C2/C[N+](C)(C)C/C(=C/c3ccc(N(C)C)cc3)C2=O)cc1	0	0	0	0	38.7	0	49.7	41.7
O=C(Nc1cc(Cl)cc(Cl)c1)C1CCCC1	0	0	0	0	0	0	-	-
O=[N+]([O-])c1ccc(NC(=S)NCCc2ccccc2)cc1	0	0	0	0	0	0	-	-
Cc1ccc(C(=O)C2CCNCC2)cc1	0	0	0	0	0	0	-	-
Cc1ccccc1N1C(=O)CC(Sc2nnc(-c3ccccc3)o2)C1=O (stereo not given)	0	0	0	0	35.0	95.3	59.8	98.2
